Data reported in PubChem BioAssay (EPA / NIEHS).
Records with an inconclusive call do not appear. Active and inactive are the calls of the source. The calls were made as follows, unless noted: active = hit-call score of the fitted dose curve at least 0.9, where 1 is the maximum; inconclusive = response in the unintended direction; inactive = score below 0.9.

Tests used:
[1] = TOX21_p53_BLA_p2_viability: Viability Assessment in the Tox21 HCT-116 p53 Agonism Beta-lactamase Assay, Phase 2 (AID 2283591);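 also: actives lower the ATP signal meaning cytotoxicity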
Summary of the method: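 Cytotoxicity readout: CellTiter-Glo ATP luminescence, 30 min at room temperature, after the beta-lactamase read. Cells were HCT116 exposed 16 h at 37C to compounds pin-transferred at 217-fold dilution from DMSO stocks.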

[2] = molecular target: Cellular tumor antigen p53 (Homo sapiens) (UniProt P04637); assay: TOX21_p53_BLA_p2_ratio: Tox21 HCT-116 p53 Agonism Beta-lactamase Assay, Ratio, Phase 2 (AID 2283592)
Chain of Cellular tumor antigen p53 (Homo sapiens) (P04637 whole entry, looked up): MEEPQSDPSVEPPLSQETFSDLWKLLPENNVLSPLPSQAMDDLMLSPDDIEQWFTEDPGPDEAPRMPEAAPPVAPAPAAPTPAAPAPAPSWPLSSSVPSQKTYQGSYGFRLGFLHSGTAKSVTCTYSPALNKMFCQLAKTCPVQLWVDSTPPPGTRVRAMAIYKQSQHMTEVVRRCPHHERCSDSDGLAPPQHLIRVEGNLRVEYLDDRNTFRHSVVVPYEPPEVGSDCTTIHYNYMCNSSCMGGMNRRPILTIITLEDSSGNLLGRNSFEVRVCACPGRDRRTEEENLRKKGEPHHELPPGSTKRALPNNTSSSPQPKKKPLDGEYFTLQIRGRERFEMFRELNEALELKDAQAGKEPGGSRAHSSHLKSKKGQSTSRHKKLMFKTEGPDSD
Summary of the method: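 Readout: blue/green (460/530 nm) FRET emission ratio after 2 h CCF4-AM loading at room temperature, excitation 405 nm. HCT116 p53 bla cells, 16 h compound exposure at 37C, 5% CO2; agonist direction fitted against DMSO baseline.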

[3] = molecular target: Cellular tumor antigen p53 (Homo sapiens) (UniProt P04637); assay: TOX21_p53_BLA_p3_ratio: Tox21 HCT-116 p53 Agonism Beta-lactamase Assay, Ratio, Phase 3 (AID 2283596)
Summary of the method: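 Cells were seeded at 4000/well, rested 5 h at 37C, then dosed with DMSO compound solutions (217-fold dilution) for 16 h. CCF4-AM substrate was loaded for 2 h at room temperature, and the 460/530 nm emission ratio was fitted for gain of signal versus DMSO.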

[4] = molecular target: Cellular tumor antigen p53 (Homo sapiens) (UniProt P04637); assay: TOX21_p53_BLA_p5_ratio: Tox21 HCT-116 p53 Agonism Beta-lactamase Assay, Ratio, Phase 5 (AID 2283599)
Summary of the method: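 Beta-lactamase reporter ratio (blue 460 nm over green 530 nm, 405 nm excitation) after 2 h CCF4-AM loading, in HCT-116 cells exposed 16 h at 37 C to compounds pinned at 217-fold dilution. Increases relative to DMSO baseline scored.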

[5] = molecular target: Cellular tumor antigen p53 (Homo sapiens) (UniProt P04637); assay: TOX21_p53_BLA_p4_ratio: Tox21 HCT-116 p53 Agonism Beta-lactamase Assay, Ratio, Phase 4 (AID 2283601)
Summary of the method: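 Signal is the blue/green (460nm/530nm) ratio of cleaved versus uncleaved CCF4-AM substrate, read after 2 h substrate loading. Cells were HCT116 carrying the p53-responsive beta-lactamase reporter, dosed 16 h at 37C, 5% CO2; CellTiter-Glo measured in parallel.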

[6] = TOX21_p53_BLA_p5_viability: Viability Assessment in the Tox21 HCT-116 p53 Agonism Beta-lactamase Assay, Phase 5 (AID 2283600)
Summary of the method: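 ATP luminescence (CellTiter-Glo, 30 min, RT) served as the viability read-out, with loss of signal indicating cytotoxicity. Compounds in DMSO were pinned at a 217-fold dilution onto 4000 cells/well and incubated 16 h, 37C.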

[7] = CCTE_Harrill_HTTr_Viability_MCF7: CCTE's 6-hour Cell Viability Assessment for the High-Throughput Transcriptomics (HTTr) Platform, in MCF-7 cells cultured in DMEM + 10% fetal bovine serum, Harrill Lab (AID 2284010; active = hit-call score of the fitted dose curve at least 0.9, where 1 is the maximum; inactive = score below 0.9)
Summary of the method: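 Read-out is propidium iodide gain of signal by high-content imaging, reflecting membrane integrity loss. Measurements are taken 6 h after dosing, eight concentrations per chemical, with DMSO serving as baseline for bidirectional curve fitting.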

[8] = CCTE_Harrill_HTTr_Apoptosis_MCF7: CCTE's 6-hour Apoptosis Assessment for the High-Throughput Transcriptomics (HTTr) Platform, in MCF-7 cells cultured in DMEM + 10% fetal bovine serum, Harrill Lab (AID 2284011; active = hit-call score of the fitted dose curve at least 0.9, where 1 is the maximum; inactive = score below 0.9)
Summary of the method: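 Read-out: CellEvent Caspase 3/7 Green signal by high content imaging, gain-of-signal indicating apoptosis. MCF-7 cells, DMEM + 10% FBS, eight-point dilution series, 6 h exposure. Curves fitted bidirectionally relative to DMSO negative control.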

[9] = CCTE_Harrill_HTTr_CellCount_MCF7: CCTE's Cell Proliferation Assessment for the High-Throughput Transcriptomics (HTTr) Platform, Harrill Lab (AID 2284012);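 also: cells exposed to compound for six hours; intended direction is loss of nuclei count meaning fewer cells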
Summary of the method: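 Cell count served as viability reporter: loss of Hoechst-stained nuclei, counted by high content imaging, marks decreased growth or survival. Exposure was 6 h in MCF-7 cells across eight concentrations, with DMSO as baseline.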

[10] = ACEA_ER_AUC_viability: ACEA Biosciences xCELLigence Real-Time Cell Analysis on Estrogen Receptor Agonism for Viability (AID 2283782);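 also: hit means loss of impedance signal meaning reduced cell growth or viability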
Summary of the method: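 Viability endpoint: reduced impedance area under the curve relative to DMSO, recorded by real-time electrode sensing over ~80 h of continuous exposure. Duplicate plates of T47D in hormone-depleted medium; eight concentrations, 1:4 dilutions, 100 uM maximum.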

Row | Structure (SMILES) | outcome [1] | outcome [2] | outcome [3] | outcome [4] | outcome [5] | outcome [6] | outcome [7] | outcome [8] | outcome [9] | AC50 [10]
1 | CN(C)CCC[C@@]1(c2ccc(F)cc2)OCc2cc(C#N)ccc21 | inactive | inactive | inactive | inactive | inactive | – | – | – | – | –
2 | FC(F)(F)C(F)(F)C(F)(F)C(F)(F)C(F)(F)F | inactive | inactive | inactive | inactive | inactive | – | – | – | – | –
3 | OCCCC1CCCCC1 | inactive | inactive | inactive | inactive | – | inactive | inactive | inactive | inactive | –
4 | N#Cc1c(N(CC(=O)O)CC(=O)O)sc(C(=O)O)c1CC(=O)O | inactive | inactive | inactive | inactive | inactive | – | – | – | – | –
5 | CN1CCCCC1CCN1c2ccccc2Sc2ccc(S(C)=O)cc21 (stereo not given) | inactive | inactive | inactive | inactive | inactive | – | – | – | – | –
6 | CC(=O)N[C@@H]([C@@H](O)[C@H](O)[C@H](O)CO)[C@@H](O)CC(=O)C(=O)O | inactive | inactive | inactive | inactive | inactive | – | – | – | – | –
7 | O=C(O)c1ccccc1C(=O)Nc1ccc(S(=O)(=O)Nc2nccs2)cc1 | inactive | inactive | inactive | inactive | inactive | – | – | – | – | –
8 | C[C@@H]1CN(c2c(F)c(N)c3c(=O)c(C(=O)O)cn(C4CC4)c3c2F)C[C@H](C)N1 | inactive | inactive | inactive | inactive | inactive | inactive | inactive | inactive | inactive | –
9 | CCCC/C=C/CCCCO | inactive | inactive | inactive | inactive | inactive | inactive | – | – | – | 50 µM (active)
10 | CC/C=C\C/C=C\C/C=C\C/C=C\C/C=C\C/C=C\CCC(=O)O | inactive | inactive | inactive | inactive | inactive | – | – | – | – | –
11 | ON=C1CCCC1 | inactive | inactive | inactive | inactive | inactive | – | – | – | – | –
12 | NCCO/C=C/[C@H](N)C(=O)O | inactive | inactive | inactive | inactive | inactive | inactive | – | – | – | –
13 | COC(=O)CCCCCCCCC(=O)OC | inactive | inactive | inactive | inactive | inactive | – | – | – | – | –
14 | CC12CCC(C1)C(C)(C)C2=O (stereo not given) | inactive | inactive | inactive | inactive | inactive | – | – | – | – | –
